Test results as given in PubChem BioAssay (NCATS).
Results filed as inconclusive are left out. A call without a number means that no potency is given here. Calls of active or inactive are those of the source. The call rests on the fitted dose curve; in most records, active means well fitted inhibition curve with a large enough effect; inconclusive means small, poorly fitted or top-dose-only effect; inactive means no such curve, though single readings can be large or run the other way.

test: qHTS for Inhibitors of the Aldehyde Dehydrogenase Family (ALDH1A2, ALDH1A3, ALDH2, ALDH3A1) (AID 2061307); conditions: ALDH inhibition qHTS; series mostly up to 50.3 µM; further: nearly all actives have a fitted effect of over 50% in size; on potency: test system not described further here
Potency means the concentration at half of the fitted maximal effect.

Row | Compound | Potency
1 | N[C@H](CCC(=O)Nc1cccc(-c2nn3c(=O)cc(N4CCNCC4)nc3s2)c1)C(=O)O | inactive
2 | COc1cccc(NC(=O)c2cc3ccccc3[nH]c2=O)c1 | inactive
3 | O=C(NCc1ccc(F)cc1)c1nc(-c2ccc(F)cc2)c2ccccn12 | inactive
4 | Cc1cc(=O)n2[nH]c(NC(=O)c3cccnc3)nc2n1 | inactive
5 | Cc1ccc(NC(=O)c2nc3nc(C)cc(C)n3n2)c(F)c1 | inactive
6 | CN(C)CCCN1c2ccc([N+](=O)[O-])cc2CCc2cc([N+](=O)[O-])ccc21 | inactive
7 | O=C(Nc1nc2ccccc2c(=O)s1)c1ccc(F)cc1Cl | inactive
8 | COc1ccc(-n2nc(C(=O)Nc3ccc(Cl)cn3)c3c4ccccc4n(C)c3c2=O)cc1 | inactive
9 | COC(=O)CC(=O)Nc1ccccc1C(=O)O | inactive
10 | COc1ccc(-c2nn(-c3ccccc3)cc2C(=O)Nc2ccccc2OC)cc1 | inactive
11 | O=C(O)c1csc(-n2[nH]c(-c3c(F)cccc3F)cc2=O)n1 | inactive
12 | Cc1csc(-c2cccc(C(=O)Nc3ccc(F)c(F)c3F)c2)n1 | inactive
13 | O=C(O)c1csc(-n2nc(-c3ccc(F)c(F)c3)cc2Cc2nn[nH]n2)n1 | inactive
14 | O=C(CCCCc1cn(-c2cc3ccc(O)cc3oc2=O)nn1)NCCOCCOCCOc1ccc(-n2ncc3c2CCCC3NC(=O)c2ccccn2)cc1 (configuration not stated) | 2820 nM (active)
15 | O=C(O)c1csc(-n2nc(C(F)(F)F)cc2-c2ccc(Cl)cc2)n1 | inactive
16 | COC(=O)c1ccc(CNc2ncnc3ccccc23)cc1 | 708 nM (active)
17 | O=C(O)c1cccc(S(=O)(=O)N2CCC(n3nnc4cc(C(F)(F)F)ccc43)CC2)c1 | inactive
